Screening data deposited in PubChem BioAssay by National Center for Advancing Translational Sciences (NCATS).
Tau fluor counter: counter-screen for tau fibril formation inhibitors. 280,000 tested, 0.93% active. Potency, µM (top dose mostly 57.7 µM), without a hit: top-dose activity change, negative = decrease. tau K18 P301L Alexa594 fluorescence, heparin fibrillization. AID 1463; note: nearly all actives have a fitted effect of over 55% in size
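Human K18 P301L tau (15 uM unlabeled plus 0.24 uM Alexa 594-labeled, final) in 100 mM sodium acetate pH 7 was mixed with compound and 20 uM heparin and incubated 6 hr at 37 C.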
Tau fibril FP: inhibitors of human tau fibril formation. P10636. Potency, µM (highest dose often 57.7 µM), without a hit: at the top dose activity, negative = inhibition, hits mostly inhibitors. 280,000 tested, 0.39% active. K18 P301L tau heparin fibrillization, Alexa594 FP, 6 h; note: nearly all actives have a fitted effect of over 55% in size
Target sequence (P10636 561-689 P618L limits assumed): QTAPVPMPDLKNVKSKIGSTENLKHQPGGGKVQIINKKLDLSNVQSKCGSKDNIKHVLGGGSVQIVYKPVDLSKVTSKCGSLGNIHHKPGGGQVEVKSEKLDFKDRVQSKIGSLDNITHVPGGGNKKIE
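Read-out: fluorescence polarization of Alexa 594-labeled tau (0.24 uM), 555 nm excitation, 632 nm emission. Mixtures held 15 uM unlabeled K18 P301L, compound and 20 uM heparin, pH 7 acetate buffer, incubated 6 hr at 37 C.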
RORg inh: blocks mouse ROR gamma transcriptional activity | P51450 | Drosophila S2 Gal4-RORgamma UAS-luciferase reporter, 20 h | Potency, µM (doses to about 53.6 µM), inactives show at the highest dose activity change, negative = inhibition, most hits filed as inhibitors | 310,000 tested, 5.4% active | AID 2551; note: nearly all actives have a fitted effect of over 60% in size
Target sequence (P51450 whole entry, looked up, the tested form may be a part): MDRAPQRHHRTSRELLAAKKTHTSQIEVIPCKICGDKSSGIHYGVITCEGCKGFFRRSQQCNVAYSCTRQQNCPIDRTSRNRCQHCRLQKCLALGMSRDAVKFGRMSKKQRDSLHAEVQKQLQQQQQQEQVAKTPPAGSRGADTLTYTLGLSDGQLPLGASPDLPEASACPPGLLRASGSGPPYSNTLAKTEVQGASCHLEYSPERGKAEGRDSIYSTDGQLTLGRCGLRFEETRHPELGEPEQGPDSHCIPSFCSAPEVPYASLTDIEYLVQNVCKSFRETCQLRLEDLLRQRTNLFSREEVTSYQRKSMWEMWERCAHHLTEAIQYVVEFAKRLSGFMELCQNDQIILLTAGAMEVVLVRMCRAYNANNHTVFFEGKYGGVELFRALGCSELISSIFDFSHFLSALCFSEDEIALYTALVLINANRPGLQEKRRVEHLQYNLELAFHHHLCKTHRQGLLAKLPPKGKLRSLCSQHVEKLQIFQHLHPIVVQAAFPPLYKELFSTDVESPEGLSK
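Drosophila S2 cells stably expressing Gal4-DBD/mouse RORγ fusion under metallothionein promoter plus UAS-luciferase; compound 1 h, then 700 uM CuSO4 induction for 20 h at ambient temperature; inhibition read as reduced luminescence.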
Gal4-VP16 FLuc: counter-screen for ROR gamma inhibitors: Gal4-VP16 reporter | 310,000 tested, 3.5% active | AID 2546 | Drosophila S2 Gal4-VP16 UAS-luciferase, luminescence, 20 h | Potency, µM (top dose mostly 53.6 µM), for the others: at the top dose activity, negative = inhibition, hits mostly inhibitors;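 note: Gal4-VP16 expression switched on by copper sulfate through the metallothionein promoter; nearly all actives have a fitted effect of over 50% in size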
Tau ThT inhib: blocks human tau fibril formation measured by thioflavin T | AID 1460 | recombinant tau K18 P301L (four-repeat tau fragment), heparin-induced fibrillization, ThT fluorescence | P10636 | 270,000 tested, 2.1% active | Potency, µM (top dose mostly 57.4 µM), for the others: at the highest dose activity, negative = inhibition, usual class: inhibitors; note: nearly all actives have a fitted effect of over 55% in size
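Heparin-induced fibrillization of the P301L-mutant K18 repeat-domain fragment of human tau was followed by ThT binding in quantitative high-throughput format.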
Active calls of the source: *; ? = inconclusive; / = no result shown; [ ] = remark or other dose. An excerpt weighted towards active compounds, which were near 7.3% of everything screened. Calls come from the whole dose curve; as a rule, active = well fitted curve in the direction sought with a large enough effect; inconclusive = small, poorly fitted or top-dose-only effect, or another doubt; inactive = no such curve, though single readings can be large; an effect the other way counts as inactive or inconclusive. % is set by controls: 0 for no effect and ±100 for the full control effect; potency is the fitted concentration of half-maximal effect.

SMILES	Tau fluor counter	Tau fibril FP	RORg inh	Gal4-VP16 FLuc	Tau ThT inhib
Cc1ccc(Cl)cc1NC(=S)Nn1cnnc1	/	/	13µM*	?	/
S=C(NCCc1ccncc1)Nc1ccccc1	8%	-4%	-16%	-1%	7%
CSc1nc(-c2ccccc2)[nH]c(=S)c1C(C)=O	-15%	-4%	6.3µM*	?	?
Cc1cc(NC(=O)c2cc(C(C)(C)C)oc2C)no1	-10%	-5%	13µM*	-15%	-4%
COc1ccccc1/C=C\C(=O)NCC(=O)N/N=C(/C)c1cccc([N+](=O)[O-])c1	/	/	40%	1%	/
CCN(CC)CCNC(=O)C1(O)c2cc(Br)ccc2NC(=O)N1c1ccccc1 (configuration not stated)	/	/	3%	1%	/
C[C@H]1O[C@@H](O[C@H]2[C@@H](O)C[C@H](O[C@H]3[C@@H](O)C[C@H](O[C@H]4CC[C@@]5(C)[C@H](CC[C@@H]6[C@@H]5C[C@@H](O)[C@]5(C)[C@@H](C7=CC(=O)OC7)CC[C@]65O)C4)O[C@@H]3C)O[C@@H]2C)C[C@H](O)[C@@H]1O	-8%	1%	1.6µM*	-8%	-14%
O=C1C[C@H](c2ccccc2Cl)N1S(=O)(=O)c1ccccc1[N+](=O)[O-]	/	/	-2%	-6%	/
O=C(O)c1ccccc1-c1nc2ccccc2[nH]1	8%	-4%	-40%	-17%	6%
CNC(=S)NNc1nncc2ccccc12	-1%	2%	5µM*	4.5µM*	-6%
Cc1c(CCC(=O)NCc2ccc(F)cc2)c(=O)oc2cc(O)ccc12	-18%	3%	/	/	-10%
Cc1ccc(-n2c(=O)c3c(c4cc(C)ccc4n3C)n(CC(=O)NCc3ccccc3)c2=O)cc1	10%	-4%	/	/	10%
Cc1cc(NC(=O)c2sccc2C)n(-c2nc3ccccc3[nH]2)n1	?	?	1µM*	3.5µM*	?
O=C1NC(=S)/C(=C\c2ccc(-c3ccccc3Cl)o2)S1	?	?	?	?	7.9µM*
Cc1cc2ncn(CC(C)C)c2cc1C	-2%	5%	7.9µM*	?	0%
Cc1ccc(NC(=S)Nc2cccnc2)c(S(=O)(=O)N2CCCCC2)c1	?	32µM*	?	16µM*	11%
Cc1c(-c2nsc(NC(=O)c3ccc(Cl)cc3)n2)nnn1-c1ccc(C(C)C)cc1	5%	-7%	/	/	?
Cc1cc(O)c(C)c2c1CC[C@H]1[C@H](C)C(=O)O[C@H]21	-11%	3%	-19%	17%	-4%
Cc1c(C(=O)N/N=C/c2ccc(N(C)C)cc2)[nH]c2ccc(Cl)cc12	?	7%	6.3µM*	?	?
Cc1oc(-c2cccc(Br)c2)nc1CN1CCC(C(=O)NCc2ccccc2)CC1	-16%	5%	/	/	-13%
Cc1ccccc1CNC(=O)C1CCN(S(=O)(=O)Cc2ccccc2)CC1	-5%	-7%	/	/	-15%
O=c1cc(O)c2sc(Nc3ccc(F)c(Cl)c3)nc2[nH]1	?	?	21%	6%	28µM*
COc1ccc(-c2nc3cc(C)ccn3c2NCc2ccc3c(c2)OCO3)cc1	?	3%	7.1µM*	?	?
N[C@@H](C(=O)O)c1ccc(C(=O)O)c(C(=O)O)c1	-2%	2%	-2%	-3%	6%
CC(C)(C)c1ccc(C(=O)NNc2cc(N3CCCCC3)nc(N3CCCCC3)n2)cc1	?	10%	-93%	-9%	?
SMILES	Tau fluor counter	Tau fibril FP	RORg inh	Gal4-VP16 FLuc	Tau ThT inhib
O=C(CN1C(=O)c2cccc3cccc1c23)Nc1cccc(F)c1	-8%	?	/	/	8%
CC(C)CCNC(=S)Nc1ccc(Br)cc1	?	-14%	3.5µM*	10µM*	1%
Cc1nn(CCC(=O)Nc2cc(F)ccc2F)c(=O)c2nn(-c3ccccc3)c(C)c12	-11%	-6%	/	/	-4%
Cc1cc(C(F)(F)F)c(C#N)c(SCC(=O)Nc2nc3ccccc3s2)n1	7%	6%	?	4%	4%
Cc1ccccc1NC(=S)NCc1cccn1C	3%	2%	?	?	1%
CCOc1cc([N+](=O)[O-])cc(/C=N/NC(=O)c2c(-c3ccccc3)noc2C)c1O	/	/	0.63µM*	0.63µM*	/
S=C1NC(c2cccs2)=CC(c2ccc(Br)cc2)N1 (configuration not stated)	-10%	4%	3.5µM*	4µM*	?
Cc1ccc(N/N=C(\Cc2nc3ccccc3[nH]2)c2ccccc2)cc1	-28%	-3%	?	?	?
C/C(=N\Nc1nc(N2CCCCCC2)nc(N2CCCCCC2)n1)c1ccccc1	-15%	-3%	3.2µM*	-16%	-19%
COc1ccc(/C=N\NC(=O)c2ccc(F)cc2)cc1COc1ccccc1C(N)=O	/	/	7%	8%	/
Fc1ccccc1/C=N/Nc1ncnc2ccccc12	-24%	?	2.8µM*	4.5µM*	?
CC1CCN(S(=O)(=O)c2ccc3c(c2)C(=NO)c2cc(S(=O)(=O)N4CCC(C)CC4)ccc2-3)CC1	-6%	?	1.8µM*	0.79µM*	2%
Cc1cc(/C=N/Nc2ccc([N+](=O)[O-])cn2)c(C)n1-c1ccc(C(=O)O)cc1	?	?	-30%	22%	4.5µM*
C=CCn1c(SCC(N)=O)nnc1-c1cccc(Br)c1	-2%	-4%	-3%	-7%	-7%
CCCc1ccc(OC(=O)c2ccc(O)cc2Cl)cc1	?	28µM*	0.89µM*	4µM*	?
CN=c1scc(-c2ccc(OC)cc2)n1/N=C(\C)c1cccnc1	?	1%	?	?	11µM*
CC(=O)c1ccc(NC(=O)Cn2nc(C(F)(F)F)c3c2CCC3)cc1	-13%	2%	/	/	?
Cn1c(C2CCCCC2)nc2ccccc21	/	/	11µM*	?	/
Cc1[nH]n(-c2ccccc2)c(=O)c1/C=N/NC(=O)c1cccc(F)c1	/	/	0.56µM*	1.3µM*	/
CCCCN(C)CC(O)Cn1cc(/C=C/C(=O)c2ccc(C)cc2)c2ccccc21 (configuration not stated)	?	-4%	?	?	14µM*
